High-throughput results as filed in PubChem BioAssay.
This is a sample that favours compounds with a hit; in the whole collection about 10% have one here.
MCF10A rereplic – inducers of DNA re-replication in MCF 10A breast cells. MCF 10A DNA re-replication, Hoechst nuclear intensity, 48 h. Potency, µM (series often up to 46.1 µM), without a hit: at the highest dose activity, positive = re-replication, most hits filed as activators. 2.9% of 350,000 active. AID 624296; note: % of control where 0% means no effect; nearly all actives have a fitted effect of over 50% in size
KB-3-1 cytotox – kills parental KB-3-1 adenocarcinoma cells. 1.4% of 400,000 active. Potency, µM (doses to about 46.1 µM), actives largely listed as cytotoxic. KB-3-1 viability, CellTiter-Glo ATP luminescence, 72 h; note: % is set by controls: 0 for no effect and ±100 for the full control effect; nearly all actives have a fitted effect of over 60% in size
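Here the drug-naive KB-3-1 line serves as comparator for MDR sub-line selectivity; cells received compound titrations, 72 h at 37 °C, then CellTiter-Glo readout.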
Gal4-VP16 FLuc – inhibits Gal4-VP16 luciferase reporter, ROR gamma counter-screen; 3.5% of 310,000 active; Drosophila S2 Gal4-VP16 UAS-luciferase, luminescence, 20 h; Potency, µM (top dose mostly 53.6 µM), for inactives: at the top dose activity, negative = inhibition, most hits filed as inhibitors;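 note: Gal4-VP16 expression switched on by copper sulfate through the metallothionein promoter; % is set by controls: 0 for no effect and ±100 for the full control effect; nearly all actives have a fitted effect of over 50% in size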
KB-V1 MDR tox – kills drug-selected multidrug resistant KB-V1 cells | Potency, µM (titrated, usually from 46.1 µM), usual class: cytotoxic | 3.4% of 400,000 active | KB-V1 MDR cells viability, CellTiter-Glo, 72 h; note: % is set by controls: 0 for no effect and ±100 for the full control effect; nearly all actives have a fitted effect of over 60% in size
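KB-V1, DMEM (no phenol red) + 10% FBS; cpd pin-transferred, titration series; 72 h, 37 degrees C; CellTiter-Glo, luminescence. Data normalized, curve-fit.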
SW480 rerep – DNA re-replication induction in SW480 cells. AID 624297. SW480 DNA re-replication, Hoechst DNA content imaging, 48 h. Potency, µM (titrated, usually from 46.1 µM), for inactives: at the top dose re-replication activation, hits mostly activators. 1.8% of 340,000 active; note: % of control where 0% means no effect; nearly all actives have a fitted effect of over 55% in size
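Compounds, transferred as 23 nL by pin tool, were incubated with cells for 48 hr; DNA content per nucleus was then quantified by Hoechst staining and fluorescence plate imaging.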
RORgamma inh – blocks mouse ROR gamma transcriptional activity | P51450 | 5.4% of 310,000 active | Drosophila S2 Gal4-RORgamma UAS-luciferase reporter, 20 h | Potency, µM (top dose mostly 53.6 µM), for inactives: top-dose activity change, negative = inhibition, usual class: inhibitors | AID 2551; note: % is set by controls: 0 for no effect and ±100 for the full control effect; nearly all actives have a fitted effect of over 60% in size
Target sequence (P51450 whole entry, looked up, the tested form may be a part): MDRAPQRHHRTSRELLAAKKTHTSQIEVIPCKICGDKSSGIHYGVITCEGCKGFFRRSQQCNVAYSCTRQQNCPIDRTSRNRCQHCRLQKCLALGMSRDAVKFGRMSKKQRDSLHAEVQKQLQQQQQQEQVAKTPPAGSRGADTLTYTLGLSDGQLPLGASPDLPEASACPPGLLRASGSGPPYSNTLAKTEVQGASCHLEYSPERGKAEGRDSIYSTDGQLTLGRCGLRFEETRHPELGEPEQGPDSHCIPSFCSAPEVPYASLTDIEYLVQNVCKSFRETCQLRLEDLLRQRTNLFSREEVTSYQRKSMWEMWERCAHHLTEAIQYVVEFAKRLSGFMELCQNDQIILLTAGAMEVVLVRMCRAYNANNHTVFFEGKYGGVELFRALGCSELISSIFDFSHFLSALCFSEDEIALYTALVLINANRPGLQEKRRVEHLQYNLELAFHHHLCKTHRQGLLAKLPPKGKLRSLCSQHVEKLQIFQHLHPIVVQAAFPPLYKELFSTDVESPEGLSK
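ROR gamma transcriptional activity was tracked as Gal4-UAS luciferase output in stably transfected Drosophila Schneider cells, with compound added 1 hr before 700 uM copper sulfate induction and a 20 hr ambient-temperature incubation.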
Active calls of the source: *; i = inactive; ? = inconclusive; nt = no result shown; [ ] = dose if it differs, or a comment. Calls come from the whole dose curve; as a rule, active = well fitted curve in the direction sought with a large enough effect; inconclusive = small, poorly fitted or top-dose-only effect, or another doubt; inactive = no such curve, though single readings can be large; an effect the other way counts as inactive or inconclusive. Potency is the fitted concentration of half-maximal effect.

SMILES	MCF10A rereplic	KB-3-1 cytotox	Gal4-VP16 FLuc	KB-V1 MDR tox	SW480 rerep	RORgamma inh
Cc1cccc2c(=O)cc(C)n(CC(=O)N3CCCCC3)c12	3%	i	-3%	16µM*	-4%	?
CCOc1cccc(-c2c(C(=O)N/N=C/c3ccc(C)o3)nnn2-c2nonc2N)c1	5%	i	?	i	-6%	10µM*
COc1ccccc1NC(=S)NCc1ccccc1Cl	-1%	i	7.1µM*	i	-1%	8.9µM*
COc1cc(NS(=O)(=O)c2ccc(N/C=C(\C#N)c3nc4ccccc4o3)cc2)nc(OC)n1	9%	i	2%	i	-5%	44%
O=C(COC(=O)c1ccc([N+](=O)[O-])s1)Nc1ccccc1	11%	i	-5%	i	-2%	-6%
COc1ccc(-c2nc(N)nc(C(F)(F)F)c2-c2ccccc2OC)c(O)c1	12%	i	-6%	i	-7%	?
CCSc1ncc(Cl)c(C(=O)Nc2ccc(S(=O)(=O)N3CCCCC3)cc2)n1	nt	i	nt	i	nt	nt
COC(=O)C1=C(C)N(Cc2ccccc2)C(=NCc2cccc(C(F)(F)F)c2)N[C@H]1c1cccc(C(F)(F)F)c1	3.7µM*	?	?	?	28%[9.22 µM]	?
CC1(C)Cc2c(C#N)c(N3CCN(C(=O)c4ccco4)CC3)nc(-c3ccco3)c2CS1	?	i	2%	5.8µM*	?	?
C/C(CC(=O)Nc1cccc(Cl)c1Cl)=N\NC(=O)c1ccccc1N	?	i	-83%	i	2%	13µM*
Cc1ccc(S(=O)(=O)NNC(=O)c2cc(C)cs2)cc1	0%	i	7%	i	-9%	7%
CCOc1ccccc1C(=O)Nc1cc2c(cc1N1CCOCC1)n(C)c(=O)n2C	nt	i	nt	i	nt	nt
O=C(Nc1cccc2c1C(=O)NC2=O)c1ccccc1[N+](=O)[O-]	18%	i	-9%	i	21µM*	-25%
Cc1ccc(-n2nc(C(=O)NC(C)C)c(=O)n(C)c2=O)cc1	nt	i	nt	i	nt	nt
COc1ccc(CNC(=O)c2ccc3c(c2)N(Cc2cc(C)ccc2C)C(=O)CS3)cc1	nt	i	nt	i	nt	nt
COc1ccc(-c2[nH]nc3oc(=O)c(CCO)c(C)c23)cc1	11%	i	2%	i	4%	19%
CC(=O)N1N=C(c2cccc([N+](=O)[O-])c2)OC1(C)CC(=O)Nc1ccccc1 (stereo not given)	10%	i	4%	21µM*	4%	40%
COc1cc(CNCc2ccccn2)ccc1OCc1ccc(Cl)cc1	?	i	-19%	i	4%	-17%
CC(=NCc1ccco1)c1c(C)[nH]n(-c2nc3ccccc3s2)c1=O	30%	?	?	?	-3%	?
COc1ccc(OC)c(C2CC(=O)N(c3cccc(C)c3)C3=C2C(=O)OC3)c1 (stereo not given)	nt	i	nt	i	nt	nt
Cc1cc(NC(=O)c2ccc(Br)o2)ccc1NC(=O)c1ccco1	-3%	?	17%	10µM*	-3%	45%
CO[C@@]1(NC(=O)Cc2cccs2)C(=O)N2C(C(=O)O)=C(COC(N)=O)CSC21 (stereo not given in full)	nt	nt	5%	nt	nt	30%
O=C(Nc1nc2ccccc2[nH]1)c1ccccc1O	?	i	6.3µM*	i	?	13µM*
Cc1nc2ccc(S(=O)(=O)NCC(=O)N3CCN(c4ccccc4)CC3)cc2s1	2%	i	-6%	i	8%	36%
CC1CCC2=C1C[C@H](C(C)(C)O)CC[C@@H]2C (stereo not given in full)	nt	nt	3%	nt	nt	21%
SMILES	MCF10A rereplic	KB-3-1 cytotox	Gal4-VP16 FLuc	KB-V1 MDR tox	SW480 rerep	RORgamma inh
CN1CCN(c2ncc3nc(-c4cccs4)c(=O)n(Cc4cccs4)c3n2)CC1	nt	nt	?	nt	nt	13µM*
C[C@@H]1CN([C@@H](C)CO)S(=O)(=O)c2ccc(Br)cc2O[C@H]1CN(C)C(=O)c1ccccc1	nt	i	nt	?	nt	nt
O=C1CSC(=S)N1c1cccc(O)c1	?	i	-6%	i	4%	13µM*
CC(C)(C)c1ccccc1OCCCCCn1ccnc1	-2%	i	?	?	2%	18µM*
COc1ccc(OC)c(NC(=O)Cc2nn(C)c(=O)c3ccccc23)c1	15%	i	-4%	?	-1%	-9%
Clc1ccc(Nc2ccc(NCc3ccccc3)nn2)cc1	?	i	8%	16µM*	16µM*	16%
C[C@@H]1[C@H](c2ccccc2)OCCS(=O)(=O)N1Cc1cccc(Cl)c1	nt	i	nt	?	nt	nt
COc1cc(/C=N/NC(=S)NCc2ccccc2)ccc1OCC#N	2%	i	?	?	4%	10µM*
CSc1ccccc1C(=O)NC1CCCC1	6%	i	-2%	i	1%	-3%
COc1ccc(C(=O)CC(=O)C(=O)NCCc2cccc(C)c2)cc1	18µM*	i	?	?	?	-2%[10 µM]
O=[N+]([O-])c1cc(S(=O)(=O)Nc2ccc(Cl)cc2)ccc1N/N=C/c1ccncc1	4.1µM*	i	-6%	i	4%	-4%
COc1ccc(-c2nc(-c3ccc(NC(=O)c4ccncc4)cc3)no2)cc1OC	11%	?	-10%	10µM*	1%	?
Cc1ccc(NC(=O)COc2cccc3c2OC(C)(C)C3)c(O)c1	19%	i	nt	18µM*	-4%	nt
O=C(Nc1ncccn1)c1ccc([N+](=O)[O-])o1	9.2µM*	?	?	i	?	14µM*
CN(CC(=O)Nc1ccccc1Cl)C(=O)CSc1nc2ccccc2s1	-3%	i	-21%	16µM*	2%	37%
Cc1ccc(Nc2nc(N)nc(-c3oc4ccccc4c3C)n2)cc1	?	0.18µM*	-23%	?	?	-9%
COc1cc(CNc2ncnc3c2ncn3[C@H]2CN(Cc3cccc4ccccc34)C[C@@H](CO)O2)cc(OC)c1OC	nt	?	nt	21µM*	nt	nt
O=C(Nc1ccccc1C(=O)Nc1nnc(C(F)(F)F)s1)c1ccccc1Cl	?	21µM*	16µM*	?	?	?
Cc1cc(Nc2ccc3c(c2)OCCO3)c2ccccc2n1	10%	i	4%	i	0%	-4%
O=S(=O)(/N=S1/CC=CCN1S(=O)(=O)c1ccccc1)c1ccccc1 (stereo not given)	nt	i	?	i	?	11µM*
COc1ccc(C2CC(c3ccccc3)=NN2C(=O)COC(=O)C2CC2)cc1 (stereo not given)	4%	i	11%	?	-1%	6%
